Test results from PubChem BioAssay (NCATS).
Results filed as inconclusive are left out. Activity calls are given as the source filed them. Unless noted, calls come from the whole dose curve; as a rule, active = well fitted curve in the direction sought with a large enough effect; inconclusive = small, poorly fitted or top-dose-only effect, or another doubt; inactive = no such curve, though single readings can be large; an effect the other way counts as inactive or inconclusive.

Key:
[1] = molecular target: Lysosomal acid glucosylceramidase (Homo sapiens) (UniProt P04062); experiment: Glucocerebrosidase-p2 (AID 348; in the data active = potency below about 10 µM; note: potency is the fitted concentration of half-maximal effect); settings: purified GBA, blue fluorogenic substrate, 40 min
Method in brief: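 Compounds titrated from 0.6 nM upwards against 0.2 nM enzyme in pH 5.9 citric acid/KH2PO4, taurocholate, tween-20; blue fluorogenic substrate 80 uM, 40 min room temperature, stopped and read Ex 365/Em 440 for AC50.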

[2] = AP1 Signaling Pathway (AID 357; active = well fitted curve in either direction with a large enough effect, not every such curve was filed as active;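 note: ME-180 reporter cells stimulated with EGF at its EC50 level; % is set by controls: 0 for no effect and ±100 for the full control effect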); settings: ME-180 AP-1-bla reporter, EGF-induced, beta-lactamase ratio, 5 h; at 7.69 µM (top of the series) unless noted
Method in brief: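 A ratiometric CCF4 readout (405 nm excitation; 460 and 530 nm emission) quantified AP-1-driven beta-lactamase in ME-180 cells after 5 h with compound and EC50 EGF; AC50 values were derived for activators and inhibitors.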

[3] = molecular target: Cytochrome P450 1A2 (Homo sapiens) (UniProt P05177); experiment: p450-cyp1a2 (AID 410; calls by dose curve; note: potency is the fitted concentration of half-maximal effect); settings: recombinant CYP1A2, luciferin-ME demethylation, luminescence; series mostly up to 57 µM
Method in brief: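 Human CYP1A2 (20nM) demethylated Luciferin-ME at its Km (100uM) in 100mM KPO4. After 10 min compound preincubation, NADPH regeneration ran the reaction 60 min at room temperature. Luciferin was read by luminescence, normalized to 57 uM furafylline.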

[4] = NFAT Signaling Pathway (AID 444; active = well fitted curve in either direction with a large enough effect, not every such curve was filed as active;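 note: carbachol stimulus at about its EC50 of 1 µM final; % is set by controls: 0 for no effect and ±100 for the full control effect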); settings: Jurkat NFAT-bla M1, carbachol, beta-lactamase ratio, 5 h; at 7.69 µM (top of the series) unless noted
Method in brief: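 Jurkat cells carrying an NFAT-driven β-lactamase reporter and co-transfected muscarinic M1 receptor were treated with compound plus carbachol (1 uM final, an EC50 level) for 5 h at 37 °C. CCF4 loading followed for 1 h at RT; 460/530 nm ratio gave %activity.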

[5] = Stat Signaling Pathway (AID 446; active = well fitted curve in either direction with a large enough effect, not every such curve was filed as active;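 note: ME-180 cervical cancer cells given 40 pM IL-6 alongside compound; SIE-controlled beta-lactamase reporter measured as 460/530 nm FRET emission ratio; % is set by controls: 0 for no effect and ±100 for the full control effect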); settings: ME-180 SIE beta-lactamase reporter, IL-6 stimulated, 5 h; at 7.69 µM (top of the series) unless noted
Method in brief: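 IL-6/STAT signaling read in ME-180 cells via an SIE beta-lactamase reporter. Stimulus was 40 pM IL-6 (its AC50) for 5 hrs, so both activation and inhibition register.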

[6] = molecular target: Glucocorticoid receptor (Homo sapiens) (UniProt P04150); experiment: GR-GFP Redistribution (AID 450;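 active = compounds whose dose series gives a full or clear partial fitted curve of increased nuclear translocation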; note: potency is the fitted concentration of half-maximal effect); settings: U2OS GR-GFP nuclear translocation, laser cytometry, 2 h
[7] = molecular target: Glucocorticoid receptor (Homo sapiens) (UniProt P04150); experiment: GR-EFC Redistribution (AID 451; calls by dose curve; note: potency is the fitted concentration of half-maximal effect); settings: CHO-K1 GR-EFC translocation, beta-gal luminescence, 2 h
Method in brief: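 CHO-K1 cells stably expressing nuclear-localized β-gal enzyme acceptor and GR fused C-terminally to the enzyme donor fragment; ligand-driven nuclear translocation restores β-gal by complementation. Compounds titrated up to 46 uM final, 2 h at 37 °C; luminescence read.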

[8] = molecular target: Mitogen-activated protein kinase 10 (Mus musculus) (UniProt Q61831); experiment: JNK3 AlphaScreen Assay (AID 530; active = well fitted curve in either direction with a large enough effect, not every such curve was filed as active;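 note: kinase came from lysate of stimulated human HepG2 cells; signal reports phosphorylation of biotinylated GST-cJun 1-79 at Ser73 with 10 µM ATP; % is set by controls: 0 for no effect and ±100 for the full control effect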); settings: JNK3 lysate, c-Jun phosphorylation; series mostly up to 57.1 µM
Method in brief: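 JNK3 came from HepG2 lysates pre-activated with IL-1beta and TNF-alpha and phosphorylated biotinylated GST-cJun (1-79) at 10 uM ATP, pH 7.6, room temperature. Compounds were titrated. AlphaScreen signal used anti-phospho-cJun (Ser73) antibody.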

[9] = molecular target: Cytochrome P450 3A4 (Homo sapiens) (UniProt P08684); experiment: qHTS Assay for Inhibitors and Substrates of Cytochrome P450 3A4 (AID 884); settings: recombinant CYP3A4, Luciferin-PPXE luminescence; series mostly up to 57.1 µM; note: nearly all actives have a fitted effect of over 50% in size; note: potency is the fitted concentration of half-maximal effect
Method in brief: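 20 nM human CYP3A4 with 25 uM Luciferin-PPXE (at KM) in 200 mM KPO4, preincubated 10 min with compound; NADPH regeneration started a 60 min RT reaction. Luciferin detected by luminescence, normalized to 57 uM ketoconazole as full inhibition.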

[10] = molecular target: Cytochrome P450 2C19 (Homo sapiens) (UniProt P33261); experiment: qHTS Assay for Inhibitors and Substrates of Cytochrome P450 2C19 (AID 899); settings: recombinant CYP2C19, luciferin-H EGE luminescence; series mostly up to 57.1 µM; note: potency is the fitted concentration of half-maximal effect; nearly all actives have a fitted effect of over 60% in size
Method in brief: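 Human CYP2C19 (5nM) with Luciferin-H EGE at 10uM (its KM) in 50mM KPO4 was preincubated with compound for 10 min at 37C. NADPH regeneration started a 60 min 37C reaction. Luciferin was read by luminescence, normalized to 57uM ketoconazole.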

[11] = qHTS Assay for Lipid Storage Modulators (AID 1519; calls by dose curve); settings: Drosophila S3 cells, BODIPY lipid droplet/cell ratio, laser cytometry, cells loaded with oleic acid; for activity change, negative = inhibition: at 57.5 µM (top of the series)
Method in brief: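 Cells seeded at 5,000 per well were treated with compounds over a concentration series and loaded with oleic acid (400 uM, as added). Lipid droplet fluorescence (488 nm excitation, 500-530 nm channel) was read by laser-scanning cytometry and normalized to 20 uM Triacsin C.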

[12] = molecular target: Dual specificity protein kinase CLK4 (Homo sapiens) (UniProt Q9HAZ1); experiment: qHTS Assay for Inhibitors of CDC-like Kinase 4 (Kinase-Glo Assay) (AID 1770); settings: recombinant Clk4, Kinase-Glo ATP depletion luminescence; series mostly up to 66.7 µM; note: nearly all actives have a fitted effect of over 65% in size; note: potency is the fitted concentration of half-maximal effect
Method in brief: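 Inhibition was judged from remaining ATP, measured by Ultra-Glo luciferase bioluminescence after Clk4 (25 nM) had acted on RS peptide at 1 uM ATP for 4.5 hours, room temperature.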

[13] = molecular target: Dual specificity protein kinase CLK4 (Homo sapiens) (UniProt Q9HAZ1); experiment: qHTS Assay for Inhibitors of CDC-like Kinase 4 (ADP-FP Assay) (AID 1795); settings: Transcreener ADP fluorescence polarization; series mostly up to 50 µM;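 note: recombinant human CLK4 phosphorylating RS repeat peptide at 1 µM ATP; % is set by controls: 0 for no effect and ±100 for the full control effect; nearly all actives have a fitted effect of over 60% in size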
Method in brief: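 Inhibition of ADP formation by 6.25 nM Clk4 is measured using 1 uM ATP and 100 uM RS repeat peptide over one hour. Produced ADP displaces a fluorescent tracer from antibody, lowering polarization.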

[14] = molecular target: Ubiquitin carboxyl-terminal hydrolase 1 (Homo sapiens) (UniProt O94782); experiment: Inhibitors of USP1/UAF1: Pilot qHTS (AID 504865); settings: purified USP1/UAF1, Ub-rhodamine cleavage fluorescence; series mostly up to 54.9 µM;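 note: rhodamine fluorescence freed from ubiquitin-rhodamine substrate followed over time; top concentration of the series differs between compounds; % is set by controls: 0 for no effect and ±100 for the full control effect; nearly all actives have a fitted effect of over 35% in size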
Method in brief: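 Kinetic fluorescence assay: 1nM USP1/UAF1, 15 min compound preincubation, then 150nM Ub-Rho; 480/540 nm.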

[15] = Primary qHTS for small molecule stabilizers of the endoplasmic reticulum resident proteome: Secreted ER Calcium Modulated Protein (SERCaMP) assay (AID 1508630); settings: SH-SY5Y GLuc-SERCaMP (Gaussia luciferase released on ER calcium loss) secretion, thapsigargin, luminescence; series mostly up to 38.4 µM; note: % is set by controls: 0 for no effect and ±100 for the full control effect
Method in brief: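 GLuc-SERCaMP-expressing SH-SY5Y cells, pretreated 16 h with compound, are challenged with thapsigargin to empty ER calcium stores; after 4 h, coelenterazine is added directly to the medium and luminescence is imaged.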

[16] = molecular target: 3',5'-cyclic-AMP phosphodiesterase 4B (Homo sapiens) (UniProt Q07343); experiment: qHTS Assay for Inhibitors of PDE-IV (AID 607; active = well fitted activation curve with a large enough effect in the main read-out, with a control signal flat, not every such curve was filed as active; note: % of control where 0% means no effect); settings: HEK293 ACTOne CNG channel cells, membrane potential fluorescence; series mostly up to 22.9 µM
Method in brief: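 Live HEK293 cells with a modified cyclic nucleotide-gated (CNG) channel report intracellular cAMP via membrane-potential dye fluorescence (ex 535/em 590 nm). Endogenous PDE-IV was targeted. Compounds were tested at up to 22.9 uM final; RO 20-1724 100 uM served as control.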

[17] = molecular target: Cytochrome P450 3A4 (Homo sapiens) (UniProt P08684); experiment: qHTS Assay for Activators of Cytochrome P450 3A4 (AID 885); settings: recombinant CYP3A4, Luciferin-PPXE luminescence, 60 min; series mostly up to 57.1 µM; note: nearly all actives have a fitted effect of over 65% in size
Method in brief: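 Quantitative HTS format: compounds preincubated with 20nM human CYP3A4 and Luciferin-PPXE substrate at KM, reaction started by NADPH regeneration, stopped after 60 min, luciferase luminescence read 20 min later.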

[18] = molecular target: Dual specificity protein kinase CLK4 (Homo sapiens) (UniProt Q9HAZ1); experiment: qHTS Assay for Inhibitors of CDC-like Kinase 4 (ADP-Glo Assay) (AID 1771); settings: recombinant CLK4, ADP-Glo luminescence; series mostly up to 80 µM; note: % is set by controls: 0 for no effect and ±100 for the full control effect; nearly all actives have a fitted effect of over 70% in size
Method in brief: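 Clk4 (25 nM) was incubated 1 hr at room temperature with 100 uM RS repeat peptide and 1 uM ATP in buffer with 2 mM MgCl2, 0.5 mM EGTA, 2.5 mM DTT. ADP formed was quantified by ADP-Glo luminescence.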

[19] = qHTS Assay for Identification of Small Molecule Agonists for Hypoxia Response Element Signaling Pathway (AID 914; active = well fitted activation curve with a large enough effect in the signal ratio, with a control signal flat, not every such curve was filed as active; the % refers to the signal ratio; note: potency is the fitted concentration of half-maximal effect; for activation: % of control where 0% means no effect); settings: ME-180 (cervical carcinoma) HRE-bla reporter, beta-lactamase ratio, CoCl2, 17 h; activation: stronger effect = higher value
Method in brief: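 HRE-bla ME-180 assay for agonist-like enhancement of an EC50 CoCl2 stimulus: 17 h at 37 degrees Celsius, CCF4 for 2.5 h, ratiometric 460/530 nm signal converted to %Activity and fitted to AC50.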

[20] = measured here: cell count channel max response
[21] = measured here: lipid channel max response

Chain of Cytochrome P450 3A4 (Homo sapiens) (P08684 whole entry, looked up): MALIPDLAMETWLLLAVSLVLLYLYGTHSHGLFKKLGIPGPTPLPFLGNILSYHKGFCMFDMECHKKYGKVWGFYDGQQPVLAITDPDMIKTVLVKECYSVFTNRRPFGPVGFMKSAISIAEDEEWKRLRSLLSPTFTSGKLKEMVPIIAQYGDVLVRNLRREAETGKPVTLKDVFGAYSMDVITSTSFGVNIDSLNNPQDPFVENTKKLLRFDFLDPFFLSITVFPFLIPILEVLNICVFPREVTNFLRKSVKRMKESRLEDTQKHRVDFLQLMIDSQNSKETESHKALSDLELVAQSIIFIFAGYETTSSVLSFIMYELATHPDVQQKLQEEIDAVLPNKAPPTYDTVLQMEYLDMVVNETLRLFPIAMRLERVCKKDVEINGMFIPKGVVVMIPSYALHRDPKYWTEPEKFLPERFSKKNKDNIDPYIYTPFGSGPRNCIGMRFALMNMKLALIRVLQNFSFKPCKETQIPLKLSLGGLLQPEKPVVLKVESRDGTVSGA
Chain of Dual specificity protein kinase CLK4 (Homo sapiens) (Q9HAZ1 whole entry, looked up): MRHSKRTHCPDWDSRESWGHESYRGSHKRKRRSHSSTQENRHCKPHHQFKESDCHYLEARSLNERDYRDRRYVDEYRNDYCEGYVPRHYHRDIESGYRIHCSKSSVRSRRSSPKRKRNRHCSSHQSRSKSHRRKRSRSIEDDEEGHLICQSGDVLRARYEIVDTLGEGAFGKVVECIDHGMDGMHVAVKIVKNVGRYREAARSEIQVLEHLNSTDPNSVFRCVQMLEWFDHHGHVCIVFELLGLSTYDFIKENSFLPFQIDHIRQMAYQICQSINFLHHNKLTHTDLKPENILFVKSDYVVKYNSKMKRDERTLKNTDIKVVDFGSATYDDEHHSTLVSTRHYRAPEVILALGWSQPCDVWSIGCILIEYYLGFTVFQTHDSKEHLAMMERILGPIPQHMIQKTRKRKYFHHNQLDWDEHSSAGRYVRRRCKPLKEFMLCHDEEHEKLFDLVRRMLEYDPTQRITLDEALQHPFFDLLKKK
Chain of Cytochrome P450 1A2 (Homo sapiens) (P05177 whole entry, looked up): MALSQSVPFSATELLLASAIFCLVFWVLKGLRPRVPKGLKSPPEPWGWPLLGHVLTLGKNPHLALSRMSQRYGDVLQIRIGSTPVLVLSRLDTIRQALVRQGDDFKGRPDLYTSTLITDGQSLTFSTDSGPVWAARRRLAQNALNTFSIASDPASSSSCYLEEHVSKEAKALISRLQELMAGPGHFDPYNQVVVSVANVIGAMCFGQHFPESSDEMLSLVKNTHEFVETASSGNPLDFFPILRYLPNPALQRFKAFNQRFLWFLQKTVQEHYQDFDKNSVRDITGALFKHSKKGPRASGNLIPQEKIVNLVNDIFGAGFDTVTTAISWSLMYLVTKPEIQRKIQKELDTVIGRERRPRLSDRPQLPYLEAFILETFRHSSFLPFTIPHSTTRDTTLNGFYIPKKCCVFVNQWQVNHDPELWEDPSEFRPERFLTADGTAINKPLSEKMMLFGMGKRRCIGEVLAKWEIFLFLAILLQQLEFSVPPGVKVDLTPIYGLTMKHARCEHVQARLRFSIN
Chain of Ubiquitin carboxyl-terminal hydrolase 1 (Homo sapiens) (O94782 whole entry, looked up): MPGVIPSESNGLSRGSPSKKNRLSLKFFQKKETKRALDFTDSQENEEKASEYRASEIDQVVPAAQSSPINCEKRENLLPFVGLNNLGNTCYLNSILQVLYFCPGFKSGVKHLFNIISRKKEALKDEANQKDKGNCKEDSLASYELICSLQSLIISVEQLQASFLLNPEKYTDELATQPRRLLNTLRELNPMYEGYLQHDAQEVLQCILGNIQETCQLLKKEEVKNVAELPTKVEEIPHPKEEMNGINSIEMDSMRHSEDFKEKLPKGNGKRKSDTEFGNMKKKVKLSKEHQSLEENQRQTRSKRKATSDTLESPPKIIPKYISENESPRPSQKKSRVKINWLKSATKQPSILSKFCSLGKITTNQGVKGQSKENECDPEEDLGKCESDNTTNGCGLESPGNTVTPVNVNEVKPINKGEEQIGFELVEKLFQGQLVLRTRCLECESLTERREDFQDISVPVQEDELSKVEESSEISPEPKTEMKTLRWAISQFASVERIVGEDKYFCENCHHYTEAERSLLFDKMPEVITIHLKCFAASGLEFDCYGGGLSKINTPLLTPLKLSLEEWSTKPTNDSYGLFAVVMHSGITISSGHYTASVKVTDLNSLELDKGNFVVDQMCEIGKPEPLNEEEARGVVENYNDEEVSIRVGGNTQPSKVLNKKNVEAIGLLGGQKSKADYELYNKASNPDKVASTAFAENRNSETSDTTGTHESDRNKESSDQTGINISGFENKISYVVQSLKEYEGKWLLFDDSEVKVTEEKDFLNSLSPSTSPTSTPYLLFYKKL
Chain of Glucocorticoid receptor (Homo sapiens) (P04150 whole entry, looked up, the tested form may be a part): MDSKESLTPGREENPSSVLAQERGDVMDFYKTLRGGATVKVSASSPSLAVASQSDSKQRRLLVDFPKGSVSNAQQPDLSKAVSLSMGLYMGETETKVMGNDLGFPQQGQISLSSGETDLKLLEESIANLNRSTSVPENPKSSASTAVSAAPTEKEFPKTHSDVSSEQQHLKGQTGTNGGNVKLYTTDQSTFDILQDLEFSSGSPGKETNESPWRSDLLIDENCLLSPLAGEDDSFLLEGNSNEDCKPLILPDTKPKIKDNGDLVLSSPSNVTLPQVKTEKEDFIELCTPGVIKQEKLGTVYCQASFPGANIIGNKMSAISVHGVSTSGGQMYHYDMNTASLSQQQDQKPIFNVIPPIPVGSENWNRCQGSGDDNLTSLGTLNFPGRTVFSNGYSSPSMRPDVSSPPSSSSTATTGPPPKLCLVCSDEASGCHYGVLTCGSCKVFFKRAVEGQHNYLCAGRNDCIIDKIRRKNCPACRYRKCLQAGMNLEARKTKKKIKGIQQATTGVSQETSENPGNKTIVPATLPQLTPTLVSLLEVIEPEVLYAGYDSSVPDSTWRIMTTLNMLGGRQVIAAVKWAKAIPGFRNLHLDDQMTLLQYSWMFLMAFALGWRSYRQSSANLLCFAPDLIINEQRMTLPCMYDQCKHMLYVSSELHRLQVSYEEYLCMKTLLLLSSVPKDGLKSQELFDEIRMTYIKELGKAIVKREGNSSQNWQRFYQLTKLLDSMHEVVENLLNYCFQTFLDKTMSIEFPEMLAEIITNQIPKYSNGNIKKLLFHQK
Chain of Lysosomal acid glucosylceramidase (Homo sapiens) (P04062 whole entry, looked up): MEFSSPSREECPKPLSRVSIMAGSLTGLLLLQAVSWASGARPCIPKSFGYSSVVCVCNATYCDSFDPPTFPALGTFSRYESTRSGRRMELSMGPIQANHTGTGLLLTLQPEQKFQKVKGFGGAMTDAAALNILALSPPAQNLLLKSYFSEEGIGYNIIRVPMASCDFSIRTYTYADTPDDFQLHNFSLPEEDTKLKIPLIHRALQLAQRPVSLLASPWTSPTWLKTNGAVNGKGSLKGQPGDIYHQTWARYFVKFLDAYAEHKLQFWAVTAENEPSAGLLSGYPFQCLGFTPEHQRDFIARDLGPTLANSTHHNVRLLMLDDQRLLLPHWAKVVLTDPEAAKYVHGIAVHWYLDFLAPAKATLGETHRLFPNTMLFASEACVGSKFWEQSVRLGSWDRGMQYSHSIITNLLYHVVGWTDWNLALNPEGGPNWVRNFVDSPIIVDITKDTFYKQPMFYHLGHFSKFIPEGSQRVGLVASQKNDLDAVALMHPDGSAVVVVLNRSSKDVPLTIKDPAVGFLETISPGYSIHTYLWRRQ
Chain of 3',5'-cyclic-AMP phosphodiesterase 4B (Homo sapiens) (Q07343 whole entry, looked up): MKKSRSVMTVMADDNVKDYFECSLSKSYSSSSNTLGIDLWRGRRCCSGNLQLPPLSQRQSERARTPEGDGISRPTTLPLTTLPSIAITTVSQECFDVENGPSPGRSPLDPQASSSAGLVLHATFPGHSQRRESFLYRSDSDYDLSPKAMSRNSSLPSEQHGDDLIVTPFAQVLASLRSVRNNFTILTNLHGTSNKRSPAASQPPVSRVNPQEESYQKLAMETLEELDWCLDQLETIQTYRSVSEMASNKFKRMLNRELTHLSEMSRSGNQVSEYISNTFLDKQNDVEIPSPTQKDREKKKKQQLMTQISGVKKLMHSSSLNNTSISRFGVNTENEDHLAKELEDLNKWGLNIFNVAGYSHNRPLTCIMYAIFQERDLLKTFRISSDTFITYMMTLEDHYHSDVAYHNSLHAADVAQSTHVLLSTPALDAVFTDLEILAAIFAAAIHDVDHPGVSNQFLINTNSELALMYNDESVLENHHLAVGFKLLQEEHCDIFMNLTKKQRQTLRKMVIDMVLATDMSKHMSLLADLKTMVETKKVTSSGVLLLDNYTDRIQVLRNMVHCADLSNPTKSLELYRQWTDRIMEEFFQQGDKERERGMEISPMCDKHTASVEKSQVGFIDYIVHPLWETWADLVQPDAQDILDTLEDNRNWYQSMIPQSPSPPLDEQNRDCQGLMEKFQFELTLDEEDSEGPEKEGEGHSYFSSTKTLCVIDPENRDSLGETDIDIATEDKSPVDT
Chain of Cytochrome P450 2C19 (Homo sapiens) (P33261 whole entry, looked up): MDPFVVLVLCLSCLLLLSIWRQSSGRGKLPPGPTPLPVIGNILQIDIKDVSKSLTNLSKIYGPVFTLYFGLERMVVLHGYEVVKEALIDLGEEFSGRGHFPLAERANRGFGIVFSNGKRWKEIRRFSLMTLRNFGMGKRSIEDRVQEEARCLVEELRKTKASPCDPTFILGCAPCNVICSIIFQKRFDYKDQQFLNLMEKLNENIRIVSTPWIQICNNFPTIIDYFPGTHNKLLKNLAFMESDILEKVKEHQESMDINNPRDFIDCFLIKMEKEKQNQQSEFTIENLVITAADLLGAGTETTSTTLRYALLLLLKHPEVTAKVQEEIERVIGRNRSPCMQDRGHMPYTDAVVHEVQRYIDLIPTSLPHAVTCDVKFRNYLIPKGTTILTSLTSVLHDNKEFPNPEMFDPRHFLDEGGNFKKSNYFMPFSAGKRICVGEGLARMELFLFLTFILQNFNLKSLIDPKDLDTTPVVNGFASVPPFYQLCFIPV

Cc1ccccc1-c1cc(Nc2ccccc2)ncn1
31.4%: max response [11, 21]
inactive: Potency [1] > 11.4 µM | activity change, negative = inhibition [2] -4.93% | activity change, negative = inhibition [4] 1.39% | activity, negative = inhibition [5] 4.11% | Potency [6] > 46 µM | Potency [7] > 46 µM | outcome [8] | Potency [9] | activity change, negative = inhibition [11] 4.64% | Potency [12] | Potency [13] | Potency [14] | Potency [15]
active: Potency [3] 3.98 µM | Potency [10] 3.16 µM
30.6%: max response [11, 20]

CCNc1ncc2nc(-c3cc(F)cc(F)c3)c(=O)n(C[C@H]3CCCO3)c2n1
active: Potency [3] 3.16 µM
19%: max response [11, 21]
inactive: Potency [1] > 11.4 µM | activity change, negative = inhibition [2] 7.28% | activity change, negative = inhibition [4] 8.04% | activity, negative = inhibition [5] -1.58% | Potency [6] > 9.22 µM | Potency [7] > 46 µM | outcome [8] | Potency [16] | Potency [17] | activity change, negative = inhibition [11] 6.72% | Potency [18] | Potency [13] | Potency [14] | Potency [15]
13.4%: max response [11, 20]

COc1cccc(Cn2c(=O)c(-c3cc(F)cc(F)c3)nc3cnc(N(C)C)nc32)c1
inactive: Potency [1] > 11.4 µM | Potency [6] > 9.22 µM | Potency [7] > 46 µM | outcome [8] | Potency [16] | activity change, negative = inhibition [11] -0.73% | Potency [18] | Potency [13] | Potency [14] | Potency [15]
active: activity, negative = inhibition [5] 91.4% [activator] | Potency [19] 0.398 µM
19.9%: max response [11, 20]
18.8%: max response [11, 21]

Cc1cnc(CNc2ncncc2-c2cccc(C#N)c2)cn1
active: Potency [3] 12.6 µM | Potency [9] 2 µM | Potency [12] 28.2 µM
25.3%: max response [11, 21]
inactive: Potency [1] > 11.4 µM | activity change, negative = inhibition [2] 15% | activity change, negative = inhibition [4] 1.24% | activity, negative = inhibition [5] 9.2% | Potency [6] > 46 µM | Potency [7] > 46 µM | outcome [8] | Potency [16] | Potency [17] | activity change, negative = inhibition [11] 8.03% | Potency [15]
20.9%: max response [11, 20]

COc1cccc(Nc2ncc3nc(C)c(=O)n(C4CC4)c3n2)c1
-1.52%: max response [11, 20]
active: Potency [3] 1.26 µM | Potency [9] 6.31 µM | Potency [12] 12.6 µM
-13.2%: max response [11, 21]
inactive: Potency [1] > 11.4 µM | activity change, negative = inhibition [2] -16.4% | activity change, negative = inhibition [4] 5.07% | activity, negative = inhibition [5] -13.4% | Potency [6] > 9.22 µM | outcome [8] | Potency [16] | Potency [17] | activation [19] -3.86% | activity change, negative = inhibition [11] -5.91% | Potency [14] | Potency [15]

COCCNc1cc(-c2ccccc2C)ncn1
inactive: Potency [1] > 11.4 µM | activity change, negative = inhibition [2] 5.04% | activity change, negative = inhibition [4] 5.56% | activity, negative = inhibition [5] 13.1% | Potency [6] > 46 µM | Potency [7] > 46 µM | outcome [8] | Potency [16] | activity change, negative = inhibition [11] 6.88% | Potency [15]
active: Potency [3] 15.8 µM | Potency [12] 12.6 µM
3.79%: max response [11, 20]
8.94%: max response [11, 21]
